The campaign covered roughly 340,000 compounds. About 5,100 (1.5%) were called active.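 How the source made its calls: active means mean Tm shift, scaled 0 neutral to 100 positive control, at about 1.3% or above, every replicate too (limit read from the data); inconclusive means no clear call, values can overlap the other calls; inactive means the rest.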 For the sample, actives were picked, then their nearest neighbours and some compounds at random.

Sequence of Fibroblast growth factor 22 (Homo sapiens) (Q9HCT0 whole entry, looked up): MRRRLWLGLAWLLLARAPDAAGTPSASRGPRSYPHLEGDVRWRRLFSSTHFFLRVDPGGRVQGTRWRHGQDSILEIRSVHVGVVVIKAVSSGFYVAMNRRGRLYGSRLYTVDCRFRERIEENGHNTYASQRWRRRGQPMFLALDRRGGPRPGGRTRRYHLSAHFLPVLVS

This experiment has as its target Fibroblast growth factor 22 (Homo sapiens) (UniProt Q9HCT0). The experiment in a line: binders of human FGF22 protein, primary screen, FGF22 synaptogenesis inhibitor project, biophysical, thermal shift, single point (AID 651658). Particulars: recombinant FGF22 thermal shift, SYPRO orange fluorescence, at 9.99 µM, stronger effect = higher value.
With `COc1cccc(-c2ccc3n(c2=O)C[C@@H]2[C@@H](CO)[C@H](C(=O)O)[C@H]3N2C(=O)c2cnccn2)c1`, the activity (Tm shift, normalised) was -0.051% (inactive).

On to `C[C@]12CCC3C(CC[C@H]4[C@H](O)[C@H](O)CC[C@]34C)C1CCC2=O` (stereo not given in full), for which the activity (Tm shift, normalised) is 42.7% (inactive).

Turning to `CC(CC(C#N)(c1ccccc1)c1ccccc1)N1CCCCC1` (stereo not given), the activity (Tm shift, normalised) is 43.4% (active).

Turning to `C/C=C/c1ccc(C2[C@@H]3CN(Cc4cncnc4)C[C@H]2N3)cc1` (stereo not given in full), the activity (Tm shift, normalised) was -0.323% [percent of sucrose octasulfate shift, DMSO zero] (inactive).

As for `CCN(CC)C(=O)[C@@H]1C=C2c3cccc4[nH]c(Br)c(c34)C[C@H]2N(C)C1`, the activity (Tm shift, normalised) was 0.114% (inactive).

As to `Cc1cccc(-n2c(C)nc3cc(C(=O)N4CCC5(CC4)OCCO5)ccc32)c1`, the activity (Tm shift, normalised) was 0.173% (inactive).

Regarding `C[C@]12CCCCC1=CC(=O)C1C2CC[C@@]2(C)C1C[C@@H](F)[C@@H]2O` (stereo not given in full), the activity (Tm shift, normalised) is 43.1% (active).

For `O=C(c1ccccc1[N+](=O)[O-])N1CCC2(CC1)OCCO2`, the activity (Tm shift, normalised) was -0.032% (inactive).

For the molecule `c1ccc(C(CN2CCCCC2)c2ccccc2)cc1`, the activity (Tm shift, normalised) was -0.37% (inactive).

For `COC(=O)[C@H]1[C@H](CO)[C@H]2Cn3c(ccc(-c4cccc(F)c4)c3=O)[C@@H]1N2Cc1ccccc1`, the activity (Tm shift, normalised) was -0.258% (inactive).

On to `COc1cccc(-c2ccc3n(c2=O)C[C@H]2[C@H](CO)[C@@H](C(=O)O)[C@@H]3N2C(=O)c2cnccn2)c1`, for which the activity (Tm shift, normalised) is -0.009% (inactive).

On to `Cc1ccc(-c2cc(C(=O)N3CCC4(CC3)OCCO4)no2)cc1`, for which the activity (Tm shift, normalised) was 43.1% (active).

Turning to `CC=C(C)C(=O)OC1CCN2CC=C(COC(=O)C(O)(C(C)OC)C(C)(C)O)C12` (stereo not given), the activity (Tm shift, normalised) was 43.1% (active).

Turning to `C/C=C/c1ccc(C2[C@@H]3CN(S(C)(=O)=O)C[C@H]2N3)cc1` (stereo not given in full), the activity (Tm shift, normalised) is 0.016% [percent of sucrose octasulfate shift, DMSO zero] (inactive).

With `COC(=O)[C@@H]1[C@@H](CO)[C@@H]2Cn3c(ccc(-c4ccc(F)cc4)c3=O)[C@H]1N2C(C)=O`, the activity (Tm shift, normalised) is -0.001% (inactive).

In the case of `COC(=O)[C@H]1[C@H](CO)[C@H]2Cn3c(ccc(-c4ccccc4F)c3=O)[C@@H]1N2C(=O)C1CCC1`, the activity (Tm shift, normalised) was 0.081% (inactive).

Regarding `O=C(Cc1ccccc1)N1CCCCN2[C@H](CO)[C@H](c3ccc(C#Cc4ccccc4)cc3)[C@H]2C1`, the activity (Tm shift, normalised) is -0.682% (inactive).

Regarding `O=C(O)[C@H]1[C@H](CO)[C@H]2Cn3c(ccc(-c4ccccc4)c3=O)[C@@H]1N2S(=O)(=O)c1ccccc1F`, the activity (Tm shift, normalised) is 0.019% (inactive).

For `COC(=O)[C@@H]1[C@@H](CO)[C@@H]2Cn3c(ccc(C4=CCCCC4)c3=O)[C@H]1N2CC1CC1`, the activity (Tm shift, normalised) was 0.126% (inactive).

Consider `O=C(c1ccccc1)C(O)(CN1CCCCC1)c1ccccc1` (stereo not given), for which the activity (Tm shift, normalised) was -0.158% (inactive).

The values above are taken from PubChem BioAssay AID651658 (Broad Institute, 2012).
